# From PubChem BioAssay AID463173 (ICCB-Longwood Screening Facility, Harvard Medical School, 2010)
# About 4,300 (8.3%) of roughly 52,000 compounds were called active. No stated cut-off is given here; in the data, active means survival mostly below about 52% (no sharp cut-off); inactive means mostly above about 56%. Shown is part of a subset that was picked to be rich in actives.
# Tested on: DeltatarO mutant
# Assay: growth inhibition of S. aureus wild type versus tarO mutant, primary screen, teichoic acid synthesis inhibitors, RN4220, OD600 (AID 463173)
# Details: OD600, 18 h, stronger effect = lower value, screened at 18.75 µg/mL (by protocol)
row,Compound,survival
1,CCCNC(=O)N1CCCN(S(=O)(=O)c2ccc3c(ccn3CC)c2)CC1,79% (inactive)
2,CCOC(=O)c1c(C)oc2c1c(O)c(N=O)c1ccccc12,18% (active)
3,COc1ccc(CNC(=O)C2CCN(c3nnc(-n4cccc4CNc4ccc(C)cc4)s3)CC2)c(OC)c1,70% (inactive)
4,O=C(CNCCCN1CCOCC1)Nc1ccc(OC(F)(F)F)cc1,99% (inactive)
5,O=C(Nc1nc2n(n1)C(c1ccccc1)C=C(c1ccccc1)N2)c1ccc(Cl)c([N+](=O)[O-])c1 (stereo not drawn),63% (inactive)
6,CC(C)C1C(=O)Nc2ccc(S(=O)(=O)NCc3ccc(Cl)cc3)cc21 (stereo not drawn),52% (active)
7,COc1ccccc1NC(=O)CSc1nc2nccnc2c(=O)n1CCc1c[nH]c2ccccc12,38% (active)
8,O=C1CSC(=Nc2cccc(C(=O)O)c2)N1,82% (inactive)
9,CC(=O)c1ccc(NC(=O)C(Cc2ccccc2)NS(=O)(=O)c2ccc3c(c2)CCC(=O)N3)cc1 (stereo not drawn),84% (inactive)
10,COc1ccccc1C(=O)Nc1cccc(OCc2cc(=O)n3c4c(sc3n2)CCCC4)c1,39% (active)
11,CCOc1ccc(CNC(=O)c2ccc3c(c2)c(C)c(C)n3Cc2ccc(Cl)cc2)cc1,67% (inactive)
12,COc1ccc(Cl)cc1NC(=O)N1CCC(CN2CCc3ccccc3C2)CC1,109% (inactive)
13,COc1cc(C2c3c(oc4ccc(C)cc4c3=O)C(=O)N2Cc2ccccc2)ccc1O (stereo not drawn),113% (inactive)
14,CCOC(=O)N1CCN(C(=O)c2ccc3c(c2)N(Cc2ccccc2F)C(=O)c2ccccc2S3(=O)=O)CC1,72% (inactive)
15,CCOC(=O)c1cc2occc2n1CCc1ccccc1,101% (inactive)
16,COc1ccc(C(=O)Nc2nnc(S(=O)(=O)N3CCCCCC3)s2)cc1OC,80% (inactive)
17,COC(=O)c1ccccc1NC(=O)c1cc2cc(C)ccc2n1C,99% (inactive)
18,Cn1cc(S(=O)(=O)c2cccc(Cl)c2)c(=O)c2cc(F)c(N3CCN(c4ccc(F)cc4)CC3)cc21,70% (inactive)
19,CCOc1ccc(CN(CCc2ccc3c(c2)OCO3)Cc2cc(OC)c(OC)cc2OC)cc1,44% (inactive)
20,CCn1cc(/C=C(\NC(=O)c2ccc(OC)cc2)C(=O)NCCCn2ccnc2)c2ccccc21,108% (inactive)
21,COc1ccccc1Cn1ccn(Cc2c(F)cccc2Cl)c(=O)c1=O,110% (inactive)
22,O=C(CSc1nc2ccccc2nc1Cc1ccccc1F)Nc1cccc(C(F)(F)F)c1,35% (active)
23,CCc1ccc2c(c1)c(=O)c(S(=O)(=O)c1ccccc1)cn2CC(=O)Nc1ccc(OC)cc1,76% (inactive)
24,CCC(=O)N1CCc2cc(Br)cc(S(=O)(=O)CCC(=O)Nc3ccccc3C)c21,87% (inactive)

row,Compound,survival
1,COC(=O)c1cc(OC)c(OC)cc1NC(=O)c1ccc2c(c1)CCN2S(=O)(=O)c1ccccc1,66% (inactive)
2,COC(=O)C1=NN(C(=O)c2cccc(OC)c2)C(C)(O)C1 (stereo not drawn),104% (inactive)
3,Cc1ccc2c(c1)c(=O)c1ccccc1n2CCCC(=O)Nc1c(F)cccc1F,53% (inactive)
4,Cc1ccc2cc(CN(Cc3cccnc3)C(=O)c3cccnc3)c(=O)[nH]c2c1,106% (inactive)
5,Cc1ccc(C)c(N2CCN(C(=O)c3cc4ccc5cccnc5c4[nH]3)CC2)c1,95% (inactive)
6,COc1ccc(-c2noc(-c3ccc(NCCc4ccccc4)c([N+](=O)[O-])c3)n2)cc1OC,57% (inactive)
7,Cc1ccc(N2CC(NC(=O)CCc3ccccc3)CC2=O)cc1 (stereo not drawn),20% (active)
8,O=C(Nc1ccccc1C(=O)OCc1cc(=O)n2c3c(sc2n1)CCCC3)c1ccccc1,107% (inactive)
9,COc1ccc(NC(=O)c2ccc3oc(=O)c(S(=O)(=O)c4ccc(C)cc4)cc3c2)cc1OC,90% (inactive)
10,O=C(CSc1n[nH]c(-c2ccccc2Cl)n1)NCc1ccc(F)cc1,-4% (active)
11,CCc1ccc2oc(-c3cccc(NC(=O)c4cc5ccccc5o4)c3)nc2c1,14% (active)
12,Cc1nc(N)c(S(=O)(=O)c2ccccc2)c(Nc2ccc(Br)cc2)n1,87% (inactive)
13,CC(C)Sc1ncc(Cl)c(C(=O)Nc2ccc(S(=O)(=O)N(C)c3ccccc3)cc2)n1,55% (inactive)
14,CCSc1nsc(NC(=O)Nc2cccc(F)c2)n1,1% (active)
15,COc1ccc(N2CCN(CCCNC(=O)c3cc(Nc4ccccc4OC)nc4ccccc34)CC2)cc1,62% (inactive)
16,O=S(=O)(c1ccccc1)c1nc(-c2ccc(Cl)cc2Cl)oc1N1CCCCCC1,49% (inactive)
17,Cc1cccc(C)c1NC(=O)c1oc2c(c1C)-c1nn(Cc3ccccc3)cc1CC2,23% (active)
18,CCNc1nc2c(c(=O)[nH]c(=O)n2C)n1CC(O)COc1ccc(Cl)cc1Cl (stereo not drawn),180% (inactive)
19,O=C1N/C(=N/N=C\c2ccco2)SC1Cc1cccc(C(F)(F)F)c1 (stereo not drawn),56% (inactive)
20,O=C1Nc2ccccc2Oc2cc(Oc3ccccc3)ccc21,33% (active)
21,Cc1ccc(C(=O)O)cc1-n1c(C)ccc1-c1ccccc1,59% (inactive)
22,COCCNC(=O)CSc1nc2cc3c(cc2c(=O)n1CCCCCC(=O)NCc1ccc(OC)cc1)OCO3,67% (inactive)
23,CCOc1ccc(NC(=O)N(Cc2c[nH]c3ccccc23)C2CCCCC2)cc1,74% (inactive)
24,Cc1ccc(Cn2c(=O)n(CCc3ccccc3)c(=O)c3c(C)c(C)sc32)cc1,24% (inactive)

row,Compound,survival
1,CCc1ccccc1NC(=O)N1CCC(CN2CCc3ccccc3C2)CC1,76% (inactive)
2,Cc1ccc2c(CNCCc3ccccc3)c(C(=O)O)n(Cc3ccccc3C)c2c1,6% (active)
3,CC(C)(C)C(=O)Nc1cccc(C(=O)OCc2cc(=O)n3nc(C4CCCCC4)sc3n2)c1,124% (inactive)
4,Cc1cc(=O)[nH]c2nnc(SCc3ccc(Cl)cc3Cl)n12,123% (inactive)
5,Cc1ccc(Cl)cc1NC(=O)NCc1cccn1Cc1ccc(F)cc1,104% (inactive)
6,CCCc1cc(=O)oc2cc(C)c3c(-c4ccccc4)coc3c12,65% (inactive)
7,CC(=O)c1cccc(NC(=O)c2oc3c(c2C)-c2nn(Cc4ccc(Cl)cc4)cc2CC3)c1,64% (inactive)
8,CN(C)Cn1c(O)c(N=NC(=O)c2ccccc2)c2ccccc21,93% (inactive)
9,Cc1c(Cl)cccc1NC(=O)Cn1cnc2nc3c(cc2c1=O)CCCC3,126% (inactive)
10,COc1cc(CN2CCN(S(=O)(=O)c3ccccc3)CC2)cc(OC)c1O,57% (inactive)
11,CC1CCC(NC(=O)CCc2cn(Cc3ccc(F)cc3)c3ccccc23)CC1 (stereo not drawn),60% (inactive)
12,COC(=O)c1ccc2nc(C)cc(Nc3ccc(O)cc3)c2c1,186% (inactive)
13,COc1ccc2oc(=O)c(C(=O)N3CCN(c4cc(Cl)ccc4Cl)CC3)cc2c1,48% (active)
14,CC(=O)c1cccc(NC(=O)c2ccc3c(c2)CCN3S(=O)(=O)c2ccccc2)c1,44% (active)
15,Nc1nnc(CCc2ccccc2)s1,80% (inactive)
16,O=C(C1COc2ccccc2O1)N(Cc1cccnc1)c1nc2c(F)cccc2s1 (stereo not drawn),84% (inactive)
17,O=C(CCC1N=C2c3ccccc3N=C(SCc3cccc(Cl)c3)N2C1=O)N1CCN(c2ccccc2)CC1 (stereo not drawn),47% (active)
18,Cc1ccc(C(Nc2ccccn2)c2ccc3cccnc3c2O)cc1 (stereo not drawn),1% (active)
19,COc1ccccc1CNC(=O)C1CCCN(C(=O)c2cnn(-c3ccc(F)cc3)c2-n2cccc2)C1 (stereo not drawn),76% (inactive)
20,Fc1ccc2ncc3c(-c4ccccc4)n[nH]c3c2c1,83% (inactive)
21,Cc1ccc(-n2ncc(C(=O)N3CCN(c4ncccn4)CC3)c2C2CCN(C(=O)OC(C)(C)C)CC2)cc1,80% (inactive)
22,CCC(=O)C1C(=O)CC(C)(C)CC1=O,103% (inactive)
23,CCOC(=O)c1ccc(NC(=O)CC2C(=O)OCCN2CC)cc1 (stereo not drawn),61% (inactive)
24,CCCCSc1nnc2c(n1)OC(C)N(C(C)=O)c1ccccc1-2 (stereo not drawn),154% (inactive)

row,Compound,survival
1,COc1ccc(CNC(=O)c2cc3cc(OC)ccc3oc2=O)cc1,51% (inactive)
2,COc1ccc(F)cc1S(=O)(=O)Nc1cccc(-c2ccc(N3CCC(C)CC3)nn2)c1,109% (inactive)
3,COc1ccccc1OCCn1c(NC(=O)c2ccccc2Cl)nc2ccccc21,-3% (active)
4,Cc1cccc(C)c1NC(=O)Cn1nc(C)c2sc3ccccc3c2c1=O,99% (inactive)
5,Cc1ccc(S(=O)(=O)Nc2cccc(-c3ccc(N4CCC(C)CC4)nn3)c2)s1,-1% (active)
6,CC(C)(C)OC(=O)N1CCC(c2c(C(=O)NCc3ccccc3)cnn2-c2cccc(F)c2)CC1,108% (inactive)
7,Cc1nc(-n2nc(C)c(CCC(C)C)c2C)sc1C(=O)Nc1cccc(Cl)c1C,56% (active)
8,COc1cc2c(C(=O)N3CCN(c4cccc(C)c4)C(C)C3)cn(CC(C)C)c(=O)c2cc1OC (stereo not drawn),46% (active)
9,COc1ccc(N2CCN(C(=O)c3cc4c(-c5ccccc5F)nn(C)c4s3)CC2)cc1,65% (inactive)
10,COc1ccc(N2CCN(CC(O)COc3ccc(C(C)C)c(C)c3)CC2)cc1 (stereo not drawn),66% (inactive)
11,COc1ccc(C(C(=O)NCc2ccccc2)N(C(=O)Cn2nnc3ccccc32)c2ccc(F)cc2)cc1 (stereo not drawn),49% (inactive)
12,CC(=O)c1cccc(NC(=O)CSc2nnc3ccc(-c4ccc(Br)cc4)nn23)c1,75% (inactive)
13,CCC(C(=O)Nc1cc(-c2cn3cccnc3n2)ccc1C)c1ccccc1 (stereo not drawn),91% (inactive)
14,O=C(Nc1cc(-c2nc3cc(Cl)ccc3o2)ccc1Cl)c1cc([N+](=O)[O-])ccc1N1CCOCC1,50% (inactive)
15,COc1ccccc1OCCn1c(COc2cc(C)ccc2C)nc2ccccc21,61% (inactive)
16,CCOc1ccc(NC(=O)CC2C(=O)N(c3ccccc3)C(=O)N2Cc2cccc(OC)c2)cc1 (stereo not drawn),102% (inactive)
17,CCN(C(=O)Cn1c(=O)oc2cc(Cl)ccc21)c1cccc(C(F)(F)F)c1,67% (inactive)
18,Cc1cc(C)c(NC(=O)CN2C(=O)C3(SCC(=O)N3c3ccc(F)cc3)c3ccccc32)c(C)c1 (stereo not drawn),74% (inactive)
19,COc1ccc(Cc2nc3ccc(C(=O)NCCc4ccc(Cl)cc4)cc3o2)cc1,75% (inactive)
20,CCn1c(SCC(=O)c2ccc([N+](=O)[O-])cc2)nnc1-c1ccc(Cl)cc1,70% (inactive)
21,CCc1nn2c(=O)cc(COC(=O)c3ccccc3NC(=O)c3ccc(C(C)(C)C)cc3)nc2s1,91% (inactive)
